# In the supplement of paper PMC8728848:
# The full list was thinned out, with the strongest signals kept by preference.
# Tests used:
# Experiment in all cases: glycan array binding signal (z-score within array); higher = stronger binding
# Settings in all cases: glycan notation: IUPAC condensed, linker removed
# [1] = biological target: Fuc(a1-2)Gal(b1-3)[Fuc(a1-4)]GlcNAc(b1-3)[Fuc(a1-3)[Gal(b1-4)]GlcNAc(b1-6)]Gal(b1-4)Glc
# Summary of the method: (§1)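 Glycan array data came from 3228 arrays in the Consortium for Functional Glycomics database, and only arrays with an available protein sequence were kept. Glycan names were put into IUPAC-condensed notation, and columns mapping to the same glycan were averaged. The binding signal is a within-array Z-score, averaged across arrays of one protein sequence run at different concentrations or buffers and across linkers. A negative Z-score can be read as non-binding.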
# [2] = biological target: Fuc(a1-2)Gal(b1-4)GlcNAc6S
# Summary of the method: as §1
# Fuc(a1-2)[Gal(a1-3)]Gal = biological target: Fuc(a1-2)[Gal(a1-3)]Gal
# Summary of the method: as §1
# [3] = biological target: Fuc(a1-3)[Gal(b1-4)]GlcNAc(b1-2)Man(a1-3)[Fuc(a1-3)[Gal(b1-4)]GlcNAc(b1-2)Man(a1-6)]Man(b1-4)GlcNAc(b1-4)GlcNAc
# Summary of the method: as §1
# [4] = biological target: Gal(a1-3)Gal(b1-4)[Fuc(a1-3)]GlcNAc(b1-2)Man(a1-3)[Gal(a1-3)Gal(b1-4)[Fuc(a1-3)]GlcNAc(b1-2)Man(a1-6)]Man(b1-4)GlcNAc(b1-4)GlcNAc
# Summary of the method: as §1
# [5] = biological target: Gal(a1-4)Gal(b1-4)GlcNAc(b1-2)Man(a1-3)[Gal(a1-4)Gal(b1-4)GlcNAc(b1-2)Man(a1-6)]Man(b1-4)GlcNAc(b1-4)GlcNAc
# Summary of the method: as §1
# Gal(b1-3)Gal = biological target: Gal(b1-3)Gal
# Summary of the method: as §1
# [6] = biological target: Gal(b1-3)GalNAc(a1-3)[Fuc(a1-2)]Gal(b1-4)Glc
# Summary of the method: as §1
# [7] = biological target: Gal(b1-3)GlcNAc(b1-2)Man(a1-3)[Gal(b1-3)GlcNAc(b1-2)Man(a1-6)]Man(b1-4)GlcNAc(b1-4)GlcNAc
# Summary of the method: as §1
# [8] = biological target: Gal(b1-3)GlcNAc(b1-3)Gal(b1-4)Glc
# Summary of the method: as §1
# [9] = biological target: Gal(b1-4)GlcNAc(b1-2)Man(a1-3)[Man(a1-6)]Man(b1-4)GlcNAc(b1-4)GlcNAc
# Summary of the method: as §1
# [10] = biological target: Gal(b1-4)GlcNAc(b1-2)[Gal(b1-4)GlcNAc(b1-4)]Man(a1-3)[Gal(b1-4)GlcNAc(b1-2)Man(a1-6)]Man(b1-4)GlcNAc(b1-4)GlcNAc
# Summary of the method: as §1
# Gal6S(b1-4)Glc6S = biological target: Gal6S(b1-4)Glc6S
# Summary of the method: as §1
# GlcNAc(b1-3)Gal = biological target: GlcNAc(b1-3)Gal
# Summary of the method: as §1
# [11] = biological target: Man(a1-2)Man(a1-2)Man(a1-3)Man
# Summary of the method: as §1
# [12] = biological target: Man(a1-2)Man(a1-2)Man(a1-6)[Man(a1-3)]Man
# Summary of the method: as §1
# Man(a1-2)Man(a1-3)Man = biological target: Man(a1-2)Man(a1-3)Man
# Summary of the method: as §1
# [13] = biological target: Man(a1-2)Man(a1-3)[Man(a1-2)Man(a1-6)]Man
# Summary of the method: as §1
# [14] = biological target: Man(a1-2)Man(a1-3)[Man(a1-2)Man(a1-6)]Man(a1-6)[Man(a1-2)Man(a1-2)Man(a1-3)]Man
# Summary of the method: as §1
# [15] = biological target: Man(a1-2)Man(a1-6)[Man(a1-3)]Man(a1-6)[Man(a1-2)Man(a1-2)Man(a1-3)]Man
# Summary of the method: as §1
# Man(a1-3)[Man(a1-6)]Man = biological target: Man(a1-3)[Man(a1-6)]Man
# Summary of the method: as §1
# [16] = biological target: Man(a1-3)[Man(a1-6)]Man(b1-4)GlcNAc(b1-4)GlcNAc
# Summary of the method: as §1
# [17] = biological target: Neu5Ac(a2-3)Gal(b1-3)[Fuc(a1-4)]GlcNAc
# Summary of the method: as §1
# [18] = biological target: Neu5Ac(a2-3)Gal(b1-4)GlcNAc
# Summary of the method: as §1
# [19] = biological target: Neu5Ac(a2-3)Gal(b1-4)[Fuc(a1-3)]GlcNAc(b1-3)Gal
# Summary of the method: as §1
# [20] = biological target: Neu5Ac(a2-3)[GalNAc(b1-4)]Gal(b1-4)Glc
# Summary of the method: as §1
# [21] = biological target: Neu5Ac(a2-6)Gal(b1-4)GlcNAc(b1-2)Man(a1-6)Man(b1-4)GlcNAc(b1-4)GlcNAc
# Summary of the method: as §1
# [22] = biological target: Neu5Ac(a2-6)Gal(b1-4)GlcNAc(b1-3)Gal(b1-4)GlcNAc(b1-3)Gal(b1-4)GlcNAc
# Summary of the method: as §1
# [23] = biological target: Neu5Ac(b2-6)Gal(b1-4)GlcNAc
# Summary of the method: as §1
# [24] = biological target: Neu5Gc(a2-3)Gal(b1-3)[Fuc(a1-4)]GlcNAc
# Summary of the method: as §1
# [25] = biological target: Neu5Gc(a2-3)Gal(b1-4)[Fuc(a1-3)]GlcNAc
# Summary of the method: as §1
binder,measurement,setting,value
"ZG-16 (Homo sapiens), O60844 (protein) IQARSSSYSGEYGSGGGKRFSHSGNQLDGPITALRVRVNTYYIVGLQVRYGKVWSDYVGGRNGDLEEIFLHPGESVIQVSGKYKWYLKKLVFVTDKGRYLSFGKDSGTSFNAVPLHPNTVLRFISGRSGSLIDAIGLHWDVYPTSCSRCSRGSDDDDKAEPRGPTIKPCPPCKCPAPNLLGGPSVFIFPPKIKDVLMISLSPIVTCVVVDVSEDDPDVQISWFVNNVEVHTAQTQTHREDYNSTLRVVSALPIQHQDWMSGKEFKCKVNNKDLPAPIERTISKPKGSVRAPQVYVLPPPEEEMTKKQVTLTCMVTDFMPEDIYVEWTNNGKTELNYKNTEPVLDSDGSYFMYSKLRVEKKNWVERNSYSCSVVHEGLHNHHTTKSFSRTPGKRTYHHHHHHARKLTR",glycan array binding signal (z-score),[1],-0.196
same,glycan array binding signal (z-score),[2],-0.185
same,glycan array binding signal (z-score),Fuc(a1-2)[Gal(a1-3)]Gal,-0.217
same,glycan array binding signal (z-score),[3],0.273
same,glycan array binding signal (z-score),[4],-0.158
same,glycan array binding signal (z-score),[5],-0.205
same,glycan array binding signal (z-score),Gal(b1-3)Gal,-0.222
same,glycan array binding signal (z-score),[6],-0.193
same,glycan array binding signal (z-score),[7],-0.189
same,glycan array binding signal (z-score),[8],-0.226
same,glycan array binding signal (z-score),[9],-0.146
same,glycan array binding signal (z-score),[10],-0.166
same,glycan array binding signal (z-score),Gal6S(b1-4)Glc6S,-0.16
same,glycan array binding signal (z-score),GlcNAc(b1-3)Gal,-0.231
same,glycan array binding signal (z-score),[11],8.34
same,glycan array binding signal (z-score),[12],5.61
same,glycan array binding signal (z-score),Man(a1-2)Man(a1-3)Man,9.52
same,glycan array binding signal (z-score),[13],3.69
same,glycan array binding signal (z-score),[14],1.94
same,glycan array binding signal (z-score),[15],5.95
same,glycan array binding signal (z-score),Man(a1-3)[Man(a1-6)]Man,4.25
same,glycan array binding signal (z-score),[16],-0.183
same,glycan array binding signal (z-score),[17],-0.202
same,glycan array binding signal (z-score),[18],-0.209
same,glycan array binding signal (z-score),[19],-0.127
same,glycan array binding signal (z-score),[20],-0.21
same,glycan array binding signal (z-score),[21],-0.209
same,glycan array binding signal (z-score),[22],-0.182
same,glycan array binding signal (z-score),[23],-0.221
same,glycan array binding signal (z-score),[24],-0.132
same,glycan array binding signal (z-score),[25],-0.11
